# Results: PubChem BioAssay (NCI)
# This is part of a sample that, as a whole, favours compounds with a hit. Of some 79,000 tested, about 15% had one in any assay. A number with no mark means an inactive call. Calls of active or inactive are those of the source. Rule as the data show it: active = growth inhibition above about 70%; inactive = the rest.
# Assays:
# [1] = NCI Yeast Anticancer Drug Screen. Data for the rad52 strain (AID 147);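 also: 0% = growth of vehicle-treated control cultures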; details: S. cerevisiae rad52 mutant growth inhibition, stronger effect = higher value
# Procedure, shortened: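 Inhibition of yeast growth, referenced to vehicle controls, was the measured output for a strain with defective DNA damage repair.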
# [2] = NCI Yeast Anticancer Drug Screen. Data for the wt1 strain (AID 149);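 also: 0% = growth of vehicle-treated wt1 cultures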; details: S. cerevisiae wt1 strain (SPY 50644) growth inhibition, stronger effect = higher value
# Procedure, shortened: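 Compounds are added to wt1 yeast cultures. Growth is then measured. Inhibition is expressed relative to vehicle-treated controls.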
# [3] = NCI Yeast Anticancer Drug Screen. Data for the rad50EPP+ strain (AID 151);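 also: 0% = growth of vehicle-treated control cultures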; details: S. cerevisiae rad50 mutant strain, stronger effect = higher value
# Procedure, shortened: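 Genetically defined yeast (rad50EPP+, DNA damage repair alteration) is grown with compound, and inhibition of growth is expressed relative to vehicle-treated controls.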
# [4] = NCI Yeast Anticancer Drug Screen. Data for the mgt1 strain (AID 153); details: S. cerevisiae mgt1 mutant growth inhibition, stronger effect = higher value
# Procedure, shortened: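 In the mgt1 strain, test compounds were added and growth inhibition was determined relative to vehicle-treated controls.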
# [5] = NCI Yeast Anticancer Drug Screen. Data for the rad50 strain (AID 155);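 also: 0% = growth of vehicle-only cultures of the same strain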; details: S. cerevisiae rad50 strain growth inhibition, stronger effect = higher value
# Procedure, shortened: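 Inhibition values express reduced yeast growth in compound-treated cultures relative to vehicle-treated controls.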
# [6] = NCI Yeast Anticancer Drug Screen. Data for the mec2-1 strain (AID 157); details: S. cerevisiae mec2-1 strain, stronger effect = higher value
# Procedure, shortened: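 Each compound was tested on mec2-1 yeast, a strain altered in DNA damage repair or cell cycle control. Growth inhibition is reported relative to vehicle.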
# [7] = NCI Yeast Anticancer Drug Screen. Data for the rad14 strain (AID 159);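 also: 0% = growth of vehicle-treated control cultures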; details: S. cerevisiae rad14 strain growth inhibition, stronger effect = higher value
# Procedure, shortened: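 A mutant yeast strain defective in DNA damage repair is treated with compound; inhibition of its growth is scored against untreated, vehicle-exposed cultures.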
# [8] = NCI Yeast Anticancer Drug Screen. Data for the sgs1 mgt1 strain (AID 161);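 also: 0% = growth of cultures given vehicle only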; details: S. cerevisiae sgs1 mgt1 strain, stronger effect = higher value
# Procedure, shortened: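 Inhibition of yeast growth, normalised to vehicle-treated controls, is reported for a strain bearing genetic alterations in DNA damage repair.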
# [9] = NCI Yeast Anticancer Drug Screen. Data for the CLN2oe strain (AID 163);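 also: 0% = growth of vehicle-only control cultures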; details: S. cerevisiae CLN2oe strain, stronger effect = higher value
# Procedure, shortened: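 First, the altered yeast strain was treated with each compound; second, its growth was measured; finally, inhibition was derived by comparison with vehicle controls.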
# [10] = NCI Yeast Anticancer Drug Screen. Data for the cln2 rad14 strain (AID 165);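 also: 0% = growth equal to vehicle treated cultures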; details: S. cerevisiae cln2 rad14 strain, stronger effect = higher value
# Procedure, shortened: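 Test compounds were added to cln2 rad14 yeast cultures; inhibition of growth was then determined by comparison with vehicle treatment.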
# [11] = NCI Yeast Anticancer Drug Screen. Data for the bub3 strain (AID 167); details: S. cerevisiae bub3 mutant strain, stronger effect = higher value
# Procedure, shortened: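 Steps: expose the mutant yeast strain to compound; grow alongside vehicle-treated cultures; measure growth; express inhibition against the vehicle cultures.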
# [12] = NCI Yeast Anticancer Drug Screen. Data for the wt2 strain (AID 169);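 also: 0% = growth of vehicle-treated yeast cultures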; details: S. cerevisiae wt2 strain growth inhibition, stronger effect = higher value
# Procedure, shortened: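 The panel's yeast strains carry defined changes in DNA repair or cell cycle genes. Each strain is grown with compound, and growth loss is scored relative to vehicle.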
# [13] = NCI Yeast Anticancer Drug Screen. Data for the mlh1 strain (AID 171);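 also: 0% = growth of vehicle-treated control cultures of the same strain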; details: S. cerevisiae mlh1 strain growth inhibition, stronger effect = higher value
# Procedure, shortened: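 Inhibition values reflect reduced yeast growth in the presence of compound, referenced to vehicle controls, using a strain chosen for its alteration in DNA repair or cell cycle control.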
# [14] = NCI Yeast Anticancer Drug Screen. Data for the sgs1 strain (AID 173);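 also: 0% = growth of vehicle-only control cultures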; details: S. cerevisiae sgs1 mutant, stronger effect = higher value
# Procedure, shortened: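 Vehicle-treated cultures served as reference for growth inhibition of a yeast strain altered in DNA damage repair or cell cycle control after compound exposure.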
# [15] = NCI Yeast Anticancer Drug Screen. Data for the mlh1 rad18 strain (AID 175); details: S. cerevisiae mlh1 rad18 strain growth inhibition, stronger effect = higher value
# Procedure, shortened: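 Inhibition values reflect reduced growth of mutant yeast versus vehicle-treated controls following compound exposure; the mutations affect DNA damage repair.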
# [16] = NCI Yeast Anticancer Drug Screen. Data for the rad18 strain (AID 177); details: S. cerevisiae rad18 mutant growth inhibition, stronger effect = higher value
# Procedure, shortened: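 Steps: expose repair-mutant yeast to compound; measure growth; express as inhibition relative to vehicle control.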
# [17] = at 5.0 µM (retest, dose inferred, filed as 0.5)
# [18] = at 50.0 µM (retest, dose inferred, filed as 5.0)
structure (smiles),measurement,setting,value
O=C(O)Cc1cc(F)ccc1C(=O)O,growth inhibition,[1]; at 1.2 µM,3%
same,growth inhibition,[1]; at 3.7 µM,4%
same,growth inhibition,[1]; at 11.0 µM,7%
same,growth inhibition,[1]; at 33.0 µM,12%
same,growth inhibition,[1]; at 100.0 µM,28%
same,growth inhibition,[2]; at 1.2 µM,3%
same,growth inhibition,[2]; at 3.7 µM,7%
same,growth inhibition,[2]; at 11.0 µM,13%
same,growth inhibition,[2]; at 33.0 µM,16%
same,growth inhibition,[2]; at 100.0 µM,25%
same,growth inhibition,[3]; at 1.2 µM,-2%
same,growth inhibition,[3]; at 3.7 µM,-6%
same,growth inhibition,[3]; at 11.0 µM,-13%
same,growth inhibition,[3]; at 33.0 µM,-26%
same,growth inhibition,[3]; at 100.0 µM,-15%
same,growth inhibition,[4]; at 1.2 µM,-1%
same,growth inhibition,[4]; at 3.7 µM,3%
same,growth inhibition,[4]; at 11.0 µM,9%
same,growth inhibition,[4]; at 33.0 µM,28%
same,growth inhibition,[4]; at 100.0 µM,48%
same,growth inhibition,[5]; at 1.2 µM,3%
same,growth inhibition,[5]; at 3.7 µM,3%
same,growth inhibition,[5]; [17],-2%
same,growth inhibition,[5]; at 11.0 µM,6%
same,growth inhibition,[5]; at 33.0 µM,12%
same,growth inhibition,[5]; [18],45%
same,growth inhibition,[5]; at 50.0 µM,5.3%
same,growth inhibition,[5]; at 100.0 µM,29%
same,growth inhibition,[6]; at 1.2 µM,-1%
same,growth inhibition,[6]; at 3.7 µM,0%
same,growth inhibition,[6]; [17],1%
same,growth inhibition,[6]; at 11.0 µM,3%
same,growth inhibition,[6]; at 33.0 µM,11%
same,growth inhibition,[6]; [18],2%
same,growth inhibition,[6]; at 50.0 µM,29.9%
same,growth inhibition,[6]; at 100.0 µM,30%
same,growth inhibition,[7]; at 1.2 µM,0%
same,growth inhibition,[7]; at 3.7 µM,-2%
same,growth inhibition,[7]; at 11.0 µM,4%
same,growth inhibition,[7]; at 33.0 µM,14%
same,growth inhibition,[7]; at 100.0 µM,51%
same,growth inhibition,[8]; [17],-8%
same,growth inhibition,[8]; [18],65%
same,growth inhibition,[8]; at 50.0 µM,21.2%
same,growth inhibition,[9]; at 1.2 µM,1%
same,growth inhibition,[9]; at 3.7 µM,4%
same,growth inhibition,[9]; at 11.0 µM,12%
same,growth inhibition,[9]; at 33.0 µM,7%
same,growth inhibition,[9]; at 100.0 µM,12%
same,growth inhibition,[10]; [17],-2%
same,growth inhibition,[10]; [18],5%
same,growth inhibition,[10]; at 50.0 µM,94.5% (active)
same,growth inhibition,[11]; at 1.2 µM,-1%
same,growth inhibition,[11]; at 3.7 µM,-2%
same,growth inhibition,[11]; [17],8%
same,growth inhibition,[11]; at 11.0 µM,1%
same,growth inhibition,[11]; at 33.0 µM,4%
same,growth inhibition,[11]; [18],66%
same,growth inhibition,[11]; at 50.0 µM,73.5% (active)
same,growth inhibition,[11]; at 100.0 µM,17%
same,growth inhibition,[12]; at 1.2 µM,2%
same,growth inhibition,[12]; at 3.7 µM,6%
same,growth inhibition,[12]; at 11.0 µM,13%
same,growth inhibition,[12]; at 33.0 µM,18%
same,growth inhibition,[12]; at 100.0 µM,42%
same,growth inhibition,[13]; at 1.2 µM,5%
same,growth inhibition,[13]; at 3.7 µM,2%
same,growth inhibition,[13]; at 11.0 µM,7%
same,growth inhibition,[13]; at 33.0 µM,15%
same,growth inhibition,[13]; at 100.0 µM,76% (active)
same,growth inhibition,[14]; at 1.2 µM,2%
same,growth inhibition,[14]; at 3.7 µM,7%
same,growth inhibition,[14]; at 11.0 µM,9%
same,growth inhibition,[14]; at 33.0 µM,21%
same,growth inhibition,[14]; at 100.0 µM,65%
same,growth inhibition,[15]; [17],-5%
same,growth inhibition,[15]; [18],75% (active)
same,growth inhibition,[15]; at 50.0 µM,38.3%
same,growth inhibition,[16]; at 1.2 µM,3%
same,growth inhibition,[16]; at 3.7 µM,1%
same,growth inhibition,[16]; at 11.0 µM,0%
same,growth inhibition,[16]; at 33.0 µM,12%
same,growth inhibition,[16]; at 100.0 µM,42%
O=C(O)C1CC(c2ccccc2)=NN1c1ccccc1 (stereo unspecified),growth inhibition,[1]; at 1.2 µM,-28%
same,growth inhibition,[1]; at 3.7 µM,-9%
same,growth inhibition,[1]; at 11.0 µM,4%
same,growth inhibition,[1]; at 33.0 µM,58%
same,growth inhibition,[1]; at 100.0 µM,95% (active)
same,growth inhibition,[2]; at 1.2 µM,-60%
same,growth inhibition,[2]; at 3.7 µM,-56%
same,growth inhibition,[2]; at 11.0 µM,-50%
same,growth inhibition,[2]; at 33.0 µM,-11%
same,growth inhibition,[2]; at 100.0 µM,93% (active)
same,growth inhibition,[3]; at 1.2 µM,-17%
same,growth inhibition,[3]; at 3.7 µM,-17%
same,growth inhibition,[3]; at 11.0 µM,-9%
same,growth inhibition,[3]; at 33.0 µM,-3%
same,growth inhibition,[3]; at 100.0 µM,51%
same,growth inhibition,[4]; at 1.2 µM,-48%
same,growth inhibition,[4]; at 3.7 µM,-56%
same,growth inhibition,[4]; at 11.0 µM,-41%
same,growth inhibition,[4]; at 33.0 µM,-1%
same,growth inhibition,[4]; at 100.0 µM,95% (active)
same,growth inhibition,[5]; at 1.2 µM,-10%
same,growth inhibition,[5]; at 3.7 µM,-11%
same,growth inhibition,[5]; [17],27%
same,growth inhibition,[5]; at 11.0 µM,-1%
same,growth inhibition,[5]; at 33.0 µM,33%
same,growth inhibition,[5]; [18],84% (active)
same,growth inhibition,[5]; at 50.0 µM,19.4%
same,growth inhibition,[5]; at 100.0 µM,95% (active)
same,growth inhibition,[6]; at 1.2 µM,-45%
same,growth inhibition,[6]; at 3.7 µM,-53%
same,growth inhibition,[6]; [17],27%
same,growth inhibition,[6]; at 11.0 µM,-42%
same,growth inhibition,[6]; at 33.0 µM,-43%
same,growth inhibition,[6]; [18],84% (active)
same,growth inhibition,[6]; at 50.0 µM,59.8%
same,growth inhibition,[6]; at 100.0 µM,92% (active)
same,growth inhibition,[7]; at 1.2 µM,-19%
same,growth inhibition,[7]; at 3.7 µM,-15%
same,growth inhibition,[7]; at 11.0 µM,-18%
same,growth inhibition,[7]; at 33.0 µM,28%
same,growth inhibition,[7]; at 100.0 µM,97% (active)
same,growth inhibition,[8]; [17],-12%
same,growth inhibition,[8]; [18],25%
same,growth inhibition,[8]; at 50.0 µM,58.6%
same,growth inhibition,[9]; at 1.2 µM,-5%
same,growth inhibition,[9]; at 3.7 µM,17%
same,growth inhibition,[9]; at 11.0 µM,22%
same,growth inhibition,[9]; at 33.0 µM,29%
same,growth inhibition,[9]; at 100.0 µM,97% (active)
same,growth inhibition,[10]; [17],-15%
same,growth inhibition,[10]; [18],-61%
same,growth inhibition,[10]; at 50.0 µM,62.8%
same,growth inhibition,[11]; at 1.2 µM,-28%
same,growth inhibition,[11]; at 3.7 µM,-22%
same,growth inhibition,[11]; [17],-7%
same,growth inhibition,[11]; at 11.0 µM,-20%
same,growth inhibition,[11]; at 33.0 µM,-10%
same,growth inhibition,[11]; [18],78% (active)
same,growth inhibition,[11]; at 50.0 µM,46%
same,growth inhibition,[11]; at 100.0 µM,94% (active)
same,growth inhibition,[12]; at 1.2 µM,-38%
same,growth inhibition,[12]; at 3.7 µM,-46%
same,growth inhibition,[12]; at 11.0 µM,-36%
same,growth inhibition,[12]; at 33.0 µM,0%
same,growth inhibition,[12]; at 100.0 µM,98% (active)
same,growth inhibition,[13]; at 1.2 µM,-31%
same,growth inhibition,[13]; at 3.7 µM,-14%
same,growth inhibition,[13]; at 11.0 µM,-9%
same,growth inhibition,[13]; at 33.0 µM,8%
same,growth inhibition,[13]; at 100.0 µM,96% (active)
same,growth inhibition,[14]; at 1.2 µM,-29%
same,growth inhibition,[14]; at 3.7 µM,-34%
same,growth inhibition,[14]; at 11.0 µM,-16%
same,growth inhibition,[14]; at 33.0 µM,20%
same,growth inhibition,[14]; at 100.0 µM,96% (active)
same,growth inhibition,[15]; [17],52%
same,growth inhibition,[15]; [18],96% (active)
same,growth inhibition,[15]; at 50.0 µM,85.2% (active)
same,growth inhibition,[16]; at 1.2 µM,-38%
same,growth inhibition,[16]; at 3.7 µM,-37%
same,growth inhibition,[16]; at 11.0 µM,-12%
same,growth inhibition,[16]; at 33.0 µM,26%
same,growth inhibition,[16]; at 100.0 µM,96% (active)
